Records with an inconclusive call do not appear. Activity calls are given as the source filed them. Unless noted, the call rests on the fitted dose curve; in most records, active means well fitted curve in the direction sought with a large enough effect in the repeat runs; inconclusive means weak or mixed curves; inactive means no such curve, though single readings can be large; an effect the other way counts as inactive or inconclusive. Non-standard residues stand in square brackets, D forms with d. Residues, ends and D or L forms follow the SMILES beside them. *: point of attachment. Sta = CC(C)C[C@H](N)[C@@H](O)CC(=O)O; Isovaleryl = CC(C)CC(=O)*
Experiments:
[1] = qHTS assay for small molecule agonists of the p53 signaling pathway (AID 651631; calls by dose curve; further: nearly all actives have a fitted effect of over 15% in size); details: HCT-116 p53RE-bla reporter, beta-lactamase FRET ratio, 16 h; series mostly up to 73.3 µM
Method in brief: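 Agonist mode screen using a stably integrated beta-lactamase gene under p53 response elements in HCT-116 cells. Compound exposure lasts 16 h at 37 °C; fluorescence intensity is measured following 2 h FRET substrate loading.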

[2] = qHTS assay for small molecule agonists of the p53 signaling pathway - cell viability (AID 651633; calls by dose curve; further: nearly all actives have a fitted effect of over 30% in size); details: p53RE-bla HCT-116 viability, ATP luminescence, 16 h; series mostly up to 83.3 µM
Method in brief: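 p53RE-bla cells were treated with compound for 16 hours at 37 C. Cytotoxicity was then measured as CellTiter-Glo luminescence after 30 min at room temperature.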

[3] = qHTS assay for small molecules that induce genotoxicity in human embryonic kidney cells expressing luciferase-tagged ATAD5 - cell viability (AID 651634; calls by dose curve; further: nearly all actives have a fitted effect of over 25% in size); details: HEK293T ATAD5-luc cells viability, CellTiter-Fluor, 15.5 h; series mostly up to 83.3 µM
Method in brief: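 Cytotoxicity counter-readout: after 15.5 hr compound treatment at 37C, live-cell protease activity in ATAD5-luciferase HEK293T cells measured by CellTiter-Fluor fluorescence, 30 min development at 37C.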

[4] = qHTS assay for small molecule disruptors of the mitochondrial membrane potential - cell viability (AID 720634; calls by dose curve;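 further: human HepG2 liver cancer cells; nearly all actives have a fitted effect of over 20% in size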); details: HepG2 viability, ATP luminescence (CellTiter-Glo), 1 h; series mostly up to 83.2 µM
Method in brief: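 Cytotoxicity was quantified from ATP content by CellTiter-Glo luminescence in the same wells as the MMP dye read-out. HepG2 (2,000 cells/well) were plated overnight and exposed to compounds for 1 hr at 37 C.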

[5] = qHTS assay for small molecule disruptors of the mitochondrial membrane potential (AID 720635); details: HepG2 mitochondrial membrane potential, Mito-MPS dye ratio; series mostly up to 83.2 µM; further: potency means the concentration at half of the fitted maximal effect
Method in brief: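 HepG2 cells exposed to compound 1 hr at 37C, then Mito-MPS dye 30 min. Ratio read of aggregate (540/590 nm) versus monomer (490/535 nm) fluorescence.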

[6] = qHTS assay to test for compound auto fluorescence at 535 nm (green) in HepG2 cells (AID 720675); details: green autofluorescence 485/535 nm, 1 h; series mostly up to 91.3 µM
[7] = qHTS assay to test for compound auto fluorescence at 460 nm (blue) in HEK293 cells (AID 720678); details: blue autofluorescence 405/460 nm; series mostly up to 91.3 µM
Method in brief: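 Blue-channel (Ex/Em 405/460 nm) intensity measured in HEK293 cultures after overnight compound exposure at 37C; signal expressed relative to triamterene. Cells plated 2,000 per well in 10% dialyzed FBS medium and allowed 4-5 hr to attach.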

[8] = qHTS assay to test for compound auto fluorescence at 590 nm (red) in HEK293 cells (AID 720679); details: red autofluorescence 540/590 nm; series mostly up to 91.3 µM
Method in brief: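 Red-channel autofluorescence (Ex/Em 540/590 nm; Rose Bengal sodium reference) was measured after overnight 37C, 5% CO2 exposure of attached HEK293 cells, 2,000 per well in medium with 10% dialyzed FBS.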

[9] = qHTS assay to test for compound auto fluorescence at 590 nm (red) in HepG2 cells (AID 720674); details: HepG2 autofluorescence, red 540/590 nm, 1 h; series mostly up to 91.3 µM
Method in brief: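 HepG2 cells, 2,000 per well in MEM with 10% FBS, attached overnight at 37 C, then got 23 nL compound or DMSO. After 1 hr at 37 C, 5% CO2, red fluorescence was read at 540/590 nm against Rose Bengal sodium as reference.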

[10] = qHTS assay for small molecules that induce genotoxicity in human embryonic kidney cells expressing luciferase-tagged ATAD5 (AID 651632); details: HEK293T ATAD5-luciferase induction, 16 h; series mostly up to 83.3 µM; further: nearly all actives have a fitted effect of over 15% in size
Method in brief: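 A rise in luciferase signal from ATAD5-tagged HEK293T cells marks genetic stress. Cells were exposed to compounds for 16 hr at 37C, 5% CO2, then luciferase was quantified after a 30 min room-temperature incubation with Amplite.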
On the % scale 0 is the no-effect control and ±100 the full control effect.

COc1ccc(Cl)cc1C
inactive: Potency [1] | outcome [2] | outcome [3] | outcome [4] | Potency [5] | outcome [6] | outcome [7] | outcome [8]

O=C1Nc2ccccc2C1=O
inactive: Potency [1] | outcome [2] | outcome [3] | outcome [4] | outcome [9] | outcome [6] | outcome [7] | outcome [8]

O=c1c(O)c(O)c1=O
inactive: Potency [1] | outcome [2] | outcome [3] | outcome [4] | Potency [5] | outcome [6] | outcome [7] | outcome [8]

O=c1[nH]c(=O)c2cn[nH]c2[nH]1
inactive: Potency [1] | Potency [10] | outcome [3] | outcome [9] | outcome [6] | outcome [7] | outcome [8]

COCCCOc1cc(C[C@@H](C[C@H](N)[C@@H](O)C[C@H](C(=O)NCC(C)(C)C(N)=O)C(C)C)C(C)C)ccc1OC
inactive: Potency [1] | outcome [2] | outcome [3] | Potency [5] | outcome [6] | outcome [8]

COc1cc(OC)cc(OC)c1
inactive: Potency [1] | outcome [2] | outcome [3] | Potency [5] | outcome [6] | outcome [7] | outcome [8]

Nc1ccc(C(=O)NCC(=O)O)cc1
inactive: Potency [1] | outcome [2] | outcome [3] | outcome [4] | fluorescence, relative to Rose Bengal [9] 0.477% [at 18.6 µM] | fluorescence, % of fluorescein control [6] 0.0596% [at 18.6 µM] | fluorescence, % of triamterene [7] -0.0255% [at 18.6 µM] | fluorescence, % of fluorescent control [8] -0.524% [at 18.6 µM]

CCCCCCC(O)CO (stereo not given)
inactive: Potency [1] | outcome [2] | outcome [3] | outcome [4] | outcome [9] | outcome [6] | outcome [7] | outcome [8]

CCCc1ccc(O)c(OC)c1
inactive: Potency [1] | outcome [2] | outcome [3] | outcome [4] | Potency [5] | outcome [9] | outcome [6] | outcome [7] | outcome [8]

Cc1ccc(S(=O)(=O)NC(=O)NN2CC3CCCC3C2)cc1 (stereo not given)
inactive: Potency [1] | Potency [10] | outcome [3] | fluorescence, % of fluorescein control [6] 0.0063% [at 18.6 µM] | fluorescence, % of triamterene [7] -0.0452% [at 18.6 µM] | fluorescence, % of fluorescent control [8] -0.0362% [at 18.6 µM]

CCO[Si](CC(C)C)(OCC)OCC
inactive: Potency [1] | outcome [2] | outcome [3] | outcome [4] | outcome [6] | outcome [7] | outcome [8]
active: Potency [5] 27.3 µM

CC(O)C(CO)C(C)O (stereo not given)
inactive: Potency [1] | outcome [2] | outcome [3] | outcome [4] | Potency [5] | outcome [6] | outcome [7] | outcome [8]

CC(C)CC(O)Cc1ccccc1 (stereo not given)
inactive: Potency [1] | Potency [10] | outcome [4] | Potency [5] | outcome [9] | outcome [6] | outcome [7] | outcome [8]

CC(C)CC(=O)N[C@H](C(=O)N[C@H](C(=O)N[C@@H](CC(C)C)[C@@H](O)CC(=O)N[C@@H](C)C(=O)N[C@@H](CC(C)C)[C@@H](O)CC(=O)O)C(C)C)C(C)C (Isovaleryl-VV[Sta]A[Sta]-OH)
inactive: Potency [1] | outcome [2] | outcome [3] | outcome [4] | Potency [5] | outcome [6] | outcome [7] | outcome [8]

C/C=C/C(=O)CCCC
inactive: Potency [1] | outcome [2] | outcome [3] | outcome [4] | Potency [5] | outcome [6] | outcome [7] | outcome [8]

CN(C)CCC[C@@]1(c2ccc(F)cc2)OCc2cc(C#N)ccc21
inactive: Potency [1] | Potency [10] | outcome [3] | outcome [9] | outcome [6] | outcome [7] | outcome [8]

Cc1ccc2ccccc2n1
inactive: Potency [1] | outcome [2] | outcome [3] | Potency [5] | outcome [9] | outcome [6] | outcome [7] | outcome [8]

From PubChem BioAssay (Tox21)
